Results published in ChEMBL document CHEMBL3988442, “University of Dundee, Small-Polar-MMV Screening Library” (2021).
Out of some 48,000 compounds screened, about 13,000 (27%) showed an effect of 50% or more. This is one part of the list.

The molecules below were run on Wolbachia pipientis (assay: Anti-Wolbachia Cell-Based Screen). Conditions: 5 µM.
Format: functional
Set-up: scale not given: in the data most compounds retested in dose-response had high values

Row | Compound | Percent Effect
1 | CCCn1cnc2c1CN(S(=O)(=O)c1ccc(F)cc1)[C@H](C(=O)OC)C2 | -2.883%
2 | Cc1nnc(CN2CCCC2c2ccc(C(C)(C)C)cc2)o1 (stereo not drawn) | -26.52%
3 | O=C(C[C@@H]1COC[C@H]2CN(CC3CC3)C[C@@H]12)N1CCCCO1.O=C(O)C(F)(F)F | -10.75%
4 | Cc1nnc(N2CCC(CCn3ccnc3C)CC2)o1 | 2.305%
5 | Cc1nc(N2Cc3cnn(Cc4ccc(F)cc4)c3C2)no1 | -13.57%
6 | Cc1cc(C(F)(F)F)nn1CCNC(=O)C(C)n1ccnc1C(C)C (stereo not drawn) | 0.9025%
7 | Cc1cccc(N2CCN(CCC(=O)NCc3cnc(C)cn3)CC2)c1 | -29.47%
8 | COc1ccc(OCCN2CCOCS2(=O)=O)cc1 | -3.078%
9 | CCN(C(=O)CN(C)C(c1cccc(F)c1)c1ccccn1)C1CC1 (stereo not drawn) | 13.51%
10 | O=C(O)C(F)(F)F.O=C(c1c[nH]cn1)N1CCC(F)(F)C2(CCN(c3cnccn3)C2)C1 (stereo not drawn) | -14.15%
11 | CN(C)CCOCc1cncc2c1CCN(C(=O)c1cscn1)C2 | 84.03%
12 | O=S(=O)(Cc1ccccc1)NCc1ccnc(O)c1 | -8.436%
13 | N#Cc1cc(C#N)c(SCCC(=O)Nc2ccc(F)cc2)nc1N | -13.62%
14 | O=C([C@H]1C[C@H]2OCC[C@H]2N(C(=O)c2ccncc2)C1)N1CCCCO1 | 15.67%
15 | c1cc(-c2ccc(CN3CCC4(CCNCC4)CC3)s2)[nH]n1 | 13.89%
16 | OC1COCCN(Cc2cccc(N3CCOCC3)c2)C1 (stereo not drawn) | -7.923%
17 | Cc1ncc(C)c(N2Cc3cnn(Cc4ccc(F)cc4)c3C2)n1 | 15.3%
18 | O=C(O)C(F)(F)F.O=C(c1ccc2[nH]ccc2c1)N1Cc2nc(CN3CCCCC3)oc2C1 | -9.773%
19 | N#Cc1nccnc1N1CCN(CCOCc2ccccc2)CC1 | 4.216%

Row | Compound | Percent Effect
20 | Cc1cccc(CN2CCO[C@@H]3CC(COc4ccccn4)C[C@H]32)n1.O=C(O)C(F)(F)F.O=C(O)C(F)(F)F (stereo partly drawn) | 94.81%
21 | COc1ccc(F)c(CN2CCCC(O)(CNCc3ncc[nH]3)C2=O)c1 (stereo not drawn) | 0.3473%
22 | CCCN1CCCn2nc(CNC(=O)CCOC)cc2C1 | 16.28%
23 | CN1CCOC(c2cncc(CCC(=O)N(C)C)n2)C1 (stereo not drawn) | 119.8%
24 | COc1ccccc1CN1CC[C@H]2C[C@H](C(=O)N3CCCC3)O[C@H]2C1.O=C(O)C(F)(F)F | -2.148%
25 | CCCC(C)NC(=O)c1ccc(-c2ccco2)[nH]c1=O (stereo not drawn) | 12.91%
26 | CCC(C)(C)NCc1nc(C(C)(C)NC(=O)OC(C)(C)C)no1 | 2.253%
27 | Cc1csc(CN2CCC(C(=O)O)(n3ccc(-c4ccco4)n3)CC2)n1 | 105%
28 | CN(C)C(=O)CC1CC2(CCN(C(=O)N(C)C)CC2)Oc2ccccc21 (stereo not drawn) | -10.67%
29 | Cc1ccc(CNC(=O)N(C)Cc2ccc([S+](C)[O-])cc2)s1 (stereo not drawn) | -1.725%
30 | O=C(NCCc1cc2nc(-c3ccncc3)ccn2n1)C1CC1 | 124.8%
31 | O=S1(=O)COCCN1Cc1ccc(Cl)c(F)c1 | -18.76%
32 | CCc1ccc(CN(C)c2ccc(-c3nc(COC)no3)cn2)nc1 | -21.07%
33 | CN(C)c1cc(C(=O)N2CCCCC2CNS(C)(=O)=O)ccn1 (stereo not drawn) | 130%
34 | Cc1nc2ccccc2n1Cc1cc(C(=O)N2C[C@@H](C)O[C@@H](C)C2)no1 | -14.98%
35 | COC(=O)c1ccc(N2CCN(C(=O)c3ccc(=O)n(C)c3)CC2)cc1 | -4.416%
36 | CC(C)CC(=O)N1CC(=O)N(CCc2ccccc2)CC(O)C1 (stereo not drawn) | 118.7%
37 | CNC(=O)c1ccc(C(=O)N2CCC(Nc3cccnn3)CC2)cn1 | 119%
38 | Cc1ccccc1C(=O)NC[C@@H]1CCN(C(=O)C2(O)CCCC2)C[C@H]1O | -6.733%
